# Data from the supplement of paper PMC10849652.
# Of roughly 7,900 targets only a part is listed; those with a hit were picked by preference. About 0.6% of all pairs of compound and target were hits. Values without a mark were called inactive.
# Experiments:
# Assay in all cases: log2 fold change, soluble protein after heating vs DMSO (PISA); higher = thermal stabilisation; K562 cells, 10 uM, 30 min; active = over 0.2 and 3.5 SD of the protein, either way, in both replicates (recomputed)
# [1] = compound: C#Cc1cccc(Nc2ncnc3cc(OCCOC)c(OCCOC)cc23)c1 [erlotinib]
# Outline: (§1)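 Aliquots of K562 cells (2×10^6 cells/mL) treated with 10 μM compound for 30 min were heated for 3 min over 48°C-58°C. After pooling and extraction in PBS with 0.5% NP-40 at 4°C, soluble protein from a 21,000xg, 90 min spin was quantified by TMTpro 16plex LC-MS/MS with channel sums equalised. Thermal stability is expressed against control samples, from duplicates, as a log2 fold change.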
# [2] = compound: C/C(=N\NC(=O)C1=CC(=CC=C1)S(=O)(=O)N2CCOCC2)/C3=C(C=CC(=C3)Cl)O
# Outline: as §1
# [3] = compound: C1=CC(=C(C=C1Cl)C2=NC3=NC=CN=C3C(=N2)NC4=CC=NC=C4)F
# Outline: as §1
# [4] = compound: C1=CC(=CC=C1C2=NC3=C(N2)C=C(C=C3)C(=O)N)OC4=CC=C(C=C4)Cl
# Outline: as §1
# [5] = compound: C1=CC2=C(C=CC(=C2)/C=C\3/C(=O)NC(=NCC4=CC=CS4)S3)N=C1
# Outline: as §1
# [6] = compound: C1=CC2=NC=CN=C2C=C1/C=C/3\C(=O)NC(=O)S3
# Outline: as §1
# [7] = compound: C1=CC=C(C=C1)C2=NC(=C(N2)C3=CC=NC=C3)C4=CC(=C(C=C4)Cl)O
# Outline: as §1
# [8] = compound: C1=CC=C2C(=C1)C3=NNC4=CC=CC(=C43)C2=O
# Outline: as §1
# [9] = compound: C1CCN(C1)C(=O)NC2=CC=CC(=C2)NC3=NC=C(C(=N3)NCCC4=CN=CN4)Br
# Outline: as §1
# [10] = compound: C1CN(CCC1(CC2=CC=C(C=C2)Cl)N)C3=NC=NC4=C3C=CN4
# Outline: as §1
# UniProt Q6R327, sequence (Q6R327 whole entry, looked up): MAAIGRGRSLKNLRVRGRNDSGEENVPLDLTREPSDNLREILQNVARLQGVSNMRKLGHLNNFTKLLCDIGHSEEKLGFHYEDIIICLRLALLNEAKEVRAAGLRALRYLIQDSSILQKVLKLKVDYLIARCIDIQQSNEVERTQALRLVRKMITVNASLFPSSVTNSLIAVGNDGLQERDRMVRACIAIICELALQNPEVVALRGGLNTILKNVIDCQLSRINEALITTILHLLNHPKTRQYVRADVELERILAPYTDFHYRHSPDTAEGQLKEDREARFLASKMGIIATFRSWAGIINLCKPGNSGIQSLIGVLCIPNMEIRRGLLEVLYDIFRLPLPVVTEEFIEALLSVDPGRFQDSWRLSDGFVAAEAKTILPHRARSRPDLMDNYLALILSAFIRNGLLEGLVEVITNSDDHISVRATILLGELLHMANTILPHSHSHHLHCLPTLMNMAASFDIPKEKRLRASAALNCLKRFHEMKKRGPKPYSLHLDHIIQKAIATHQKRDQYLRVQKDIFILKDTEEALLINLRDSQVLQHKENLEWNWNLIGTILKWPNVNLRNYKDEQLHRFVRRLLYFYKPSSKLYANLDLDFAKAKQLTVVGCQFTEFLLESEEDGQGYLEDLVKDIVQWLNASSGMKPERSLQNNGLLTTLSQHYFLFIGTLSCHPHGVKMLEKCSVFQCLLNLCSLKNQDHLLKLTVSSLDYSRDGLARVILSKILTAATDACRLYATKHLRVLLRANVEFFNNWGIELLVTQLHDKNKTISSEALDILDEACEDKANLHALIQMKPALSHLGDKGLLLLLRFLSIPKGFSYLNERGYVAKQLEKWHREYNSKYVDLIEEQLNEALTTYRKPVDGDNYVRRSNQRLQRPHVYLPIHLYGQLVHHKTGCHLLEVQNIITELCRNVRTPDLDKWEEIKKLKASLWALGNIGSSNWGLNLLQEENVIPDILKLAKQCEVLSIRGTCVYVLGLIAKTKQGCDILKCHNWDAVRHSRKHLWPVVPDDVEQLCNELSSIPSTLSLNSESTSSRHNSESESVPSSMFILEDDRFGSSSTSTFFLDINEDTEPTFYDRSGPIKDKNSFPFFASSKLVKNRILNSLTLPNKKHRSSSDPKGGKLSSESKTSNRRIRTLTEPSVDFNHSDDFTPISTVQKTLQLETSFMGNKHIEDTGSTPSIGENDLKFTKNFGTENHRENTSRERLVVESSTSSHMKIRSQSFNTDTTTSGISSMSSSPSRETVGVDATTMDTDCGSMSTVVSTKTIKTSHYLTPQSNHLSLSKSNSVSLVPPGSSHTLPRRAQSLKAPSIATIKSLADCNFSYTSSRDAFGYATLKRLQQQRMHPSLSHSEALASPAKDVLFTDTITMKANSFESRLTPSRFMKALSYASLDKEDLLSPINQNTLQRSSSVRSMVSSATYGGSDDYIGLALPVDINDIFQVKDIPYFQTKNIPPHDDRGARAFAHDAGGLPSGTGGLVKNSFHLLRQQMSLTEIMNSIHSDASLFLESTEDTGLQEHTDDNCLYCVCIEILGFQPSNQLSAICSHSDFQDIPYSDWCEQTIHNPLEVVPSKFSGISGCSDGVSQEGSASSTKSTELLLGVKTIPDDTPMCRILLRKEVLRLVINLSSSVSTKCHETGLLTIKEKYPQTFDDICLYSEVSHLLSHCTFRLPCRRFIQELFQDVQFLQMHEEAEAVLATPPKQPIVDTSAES
# UniProt Q99496, sequence (Q99496 whole entry, looked up): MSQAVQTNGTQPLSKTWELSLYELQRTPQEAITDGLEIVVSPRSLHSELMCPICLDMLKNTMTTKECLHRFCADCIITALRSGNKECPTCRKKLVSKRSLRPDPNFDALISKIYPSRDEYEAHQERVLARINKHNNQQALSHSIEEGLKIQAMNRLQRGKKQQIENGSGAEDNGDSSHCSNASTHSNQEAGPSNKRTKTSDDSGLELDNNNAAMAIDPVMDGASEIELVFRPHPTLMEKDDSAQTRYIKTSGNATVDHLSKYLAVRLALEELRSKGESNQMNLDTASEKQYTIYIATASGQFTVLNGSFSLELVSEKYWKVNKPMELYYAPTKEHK
# UniProt P61586, sequence (P61586 whole entry, looked up): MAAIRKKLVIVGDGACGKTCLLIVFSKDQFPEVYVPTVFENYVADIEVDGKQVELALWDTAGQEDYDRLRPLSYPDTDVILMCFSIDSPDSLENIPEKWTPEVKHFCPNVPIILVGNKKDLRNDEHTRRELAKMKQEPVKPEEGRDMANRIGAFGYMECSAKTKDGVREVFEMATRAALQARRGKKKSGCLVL
# UniProt Q8WZA2, sequence (Q8WZA2 whole entry, looked up): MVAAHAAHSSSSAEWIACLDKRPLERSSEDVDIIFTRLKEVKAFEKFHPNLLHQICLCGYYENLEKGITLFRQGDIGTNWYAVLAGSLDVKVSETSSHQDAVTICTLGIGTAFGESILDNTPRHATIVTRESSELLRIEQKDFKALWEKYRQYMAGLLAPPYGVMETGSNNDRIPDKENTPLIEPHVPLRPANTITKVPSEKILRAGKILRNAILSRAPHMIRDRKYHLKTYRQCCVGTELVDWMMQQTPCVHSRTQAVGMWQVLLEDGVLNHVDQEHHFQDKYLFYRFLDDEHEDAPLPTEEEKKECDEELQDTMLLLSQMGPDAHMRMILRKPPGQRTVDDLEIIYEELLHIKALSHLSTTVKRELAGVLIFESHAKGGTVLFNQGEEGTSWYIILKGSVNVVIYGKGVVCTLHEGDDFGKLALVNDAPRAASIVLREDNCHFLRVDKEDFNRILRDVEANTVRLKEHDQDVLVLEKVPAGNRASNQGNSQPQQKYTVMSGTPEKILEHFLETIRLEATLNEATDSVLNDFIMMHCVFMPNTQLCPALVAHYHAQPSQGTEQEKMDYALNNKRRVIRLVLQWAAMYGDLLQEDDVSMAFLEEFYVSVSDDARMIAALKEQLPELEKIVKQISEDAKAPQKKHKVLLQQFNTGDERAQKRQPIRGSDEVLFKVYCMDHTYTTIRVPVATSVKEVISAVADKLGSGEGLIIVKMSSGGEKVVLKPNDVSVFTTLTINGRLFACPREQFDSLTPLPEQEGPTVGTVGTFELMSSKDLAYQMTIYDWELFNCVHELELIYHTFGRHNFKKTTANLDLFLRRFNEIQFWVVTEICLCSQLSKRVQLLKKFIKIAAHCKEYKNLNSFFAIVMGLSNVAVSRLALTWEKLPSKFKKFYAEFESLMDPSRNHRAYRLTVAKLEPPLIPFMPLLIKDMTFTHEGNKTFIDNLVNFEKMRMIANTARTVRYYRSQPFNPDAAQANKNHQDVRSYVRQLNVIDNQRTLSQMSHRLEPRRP
# UniProt Q5VUM1, sequence (Q5VUM1 whole entry, looked up): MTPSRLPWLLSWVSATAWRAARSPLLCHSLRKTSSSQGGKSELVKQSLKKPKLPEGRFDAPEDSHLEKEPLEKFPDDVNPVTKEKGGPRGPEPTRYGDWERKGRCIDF
# UniProt P60903, sequence (P60903 whole entry, looked up): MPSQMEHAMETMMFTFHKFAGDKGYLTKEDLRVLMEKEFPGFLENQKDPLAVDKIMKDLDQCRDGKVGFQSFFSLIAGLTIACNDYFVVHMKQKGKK
# UniProt Q9NPQ8, sequence (Q9NPQ8 whole entry, looked up): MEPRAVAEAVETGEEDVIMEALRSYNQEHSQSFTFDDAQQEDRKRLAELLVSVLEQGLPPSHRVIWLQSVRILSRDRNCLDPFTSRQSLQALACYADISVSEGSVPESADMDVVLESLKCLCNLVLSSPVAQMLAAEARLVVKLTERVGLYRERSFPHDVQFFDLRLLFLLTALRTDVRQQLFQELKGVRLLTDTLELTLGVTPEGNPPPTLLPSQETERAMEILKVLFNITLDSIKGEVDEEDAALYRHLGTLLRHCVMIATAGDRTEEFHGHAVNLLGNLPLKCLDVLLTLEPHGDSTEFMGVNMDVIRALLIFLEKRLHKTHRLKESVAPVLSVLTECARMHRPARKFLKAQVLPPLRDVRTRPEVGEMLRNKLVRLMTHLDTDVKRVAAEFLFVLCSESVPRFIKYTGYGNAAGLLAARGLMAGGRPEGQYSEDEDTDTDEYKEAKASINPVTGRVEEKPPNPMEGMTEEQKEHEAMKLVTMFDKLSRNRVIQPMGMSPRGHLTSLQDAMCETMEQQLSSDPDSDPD
# UniProt Q92930, sequence (Q92930 whole entry, looked up): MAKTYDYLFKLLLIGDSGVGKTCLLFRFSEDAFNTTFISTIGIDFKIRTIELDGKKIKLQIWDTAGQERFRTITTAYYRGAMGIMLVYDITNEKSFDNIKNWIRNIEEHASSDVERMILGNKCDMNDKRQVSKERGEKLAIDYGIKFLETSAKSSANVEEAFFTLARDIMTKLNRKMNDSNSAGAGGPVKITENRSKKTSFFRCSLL
Target,log2 fold change [1],log2 fold change [2],log2 fold change [3],log2 fold change [4],log2 fold change [5],log2 fold change [6],log2 fold change [7],log2 fold change [8],log2 fold change [9],log2 fold change [10]
RBIS (UniProt Q8N0T1),-0.051,0.015,-0.038,0.044,0.007,0.031,-0.121,-0.083,0.037,-0.093
RAPGEF4 (UniProt Q8WZA2),0.271,-0.636 (active),0.057,0.053,0.19,0.029,–,-0.014,-0.038,0.18
RALY (UniProt Q9UKM9),0.018,-0.072,-0.541,0.189,-0.144,0.154,-0.11,0.038,0.008,-0.22
RUFY1 (UniProt Q96T51),0.01,0.094,-0.046,-0.018,0.022,0.034,-0.027,0,0.031,-0.084
RIPK1 (UniProt Q13546),0.013,-0.008,-0.028,0,0.068,-0.016,0.004,0.219,0.002,-0.015
SLC12A5 (UniProt Q9H2X9),0.036,0.054,-0.49 (active),0.034,0.098,-0.021,–,-0.138,0.038,0.103
RBM12 (UniProt Q9NTZ6),0.092,0.187,0.123,-0.022,0.117,-0.003,-0.008,0.011,-0.046,0.006
RRP9 (UniProt O43818),0.018,-0.04,-0.099,-0.004,-0.042,0.03,-0.114,-0.085,-0.081,-0.016
RAB8B (UniProt Q92930),0.258,0.085,0.332 (active),0.028,-0.02,0.145,0.029,0.012,0.027,-0.043
REEP4 (UniProt Q9H6H4),-0.024,0.027,-0.049,0.026,-0.018,0.005,0.063,-0.04,0.047,-0.081
RRAGB (UniProt Q5VZM2),-0.028,0.047,0.004,0.023,-0.13,0,0.021,0.082,-0.048,0.037
RABGAP1L isoform 5 (UniProt Q5R372),0.114,0.043,-0.076,0.089,-0.007,0.045,–,-0.097,0.023,0.016
RPS16 (UniProt P62249),-0.166,-0.108,-0.258,0.049,-0.075,-0.043,-0.049,0.002,0.025,-0.2
RHOA (UniProt P61586),0.028,-0.029,0.012,-0.052,-0.094,-0.161,0.114,0.018,-0.05,0.01
RIC8A isoform 3 (UniProt Q9NPQ8),0.063,0.114,0,-0.031,0.114,-0.052,0.005,-0.021,-0.071,-0.057
RPS12 (UniProt P25398),-0.115,-0.082,-0.072,-0.001,-0.021,-0.002,0.008,-0.02,0.027,-0.05
RBM17 (UniProt Q96I25),0.039,0.044,0.015,-0.023,-0.085,-0.029,0.1,0.011,-0.08,-0.16
RBM8A (UniProt Q9Y5S9),-0.021,-0.014,0.012,-0.008,-0.076,0.024,-0.069,-0.035,0.025,0.003

Target,log2 fold change [1],log2 fold change [2],log2 fold change [3],log2 fold change [4],log2 fold change [5],log2 fold change [6],log2 fold change [7],log2 fold change [8],log2 fold change [9],log2 fold change [10]
SIK3 (UniProt H0Y4E8),-0.074,0.045,–,0.094,0.074,–,-0.163,-0.099,0.051,0.15
RICTOR isoform 3 (UniProt Q6R327),0.116,0.025,-0.067,0.36,-0.031,–,–,-0.136,0.054,-0.001
RPS6KA5 (UniProt O75582),0.239,–,-0.079,-0.234,–,–,-0.091,–,–,–
S100A10 (UniProt P60903),–,0.122,–,–,0.194,0.052,–,-0.096,-0.042,-0.013
RPS3A (UniProt D6R9B6),–,-0.359,–,–,0.198,–,–,-0.243,0.303,0.034
RBM6 (UniProt P78332),–,0.019,–,–,0.036,–,–,-0.1,0.048,0.018
RMDN2 isoform 2 (UniProt Q96LZ7),–,–,–,–,–,–,0.088,–,–,–
SCLT1 (UniProt Q96NL6),–,–,–,–,–,-0.002,–,–,-0.088,0.051
SAMD4B (UniProt Q5PRF9),-0.117,–,-0.17,-0.13,–,0.124,-0.135,–,0.037,0.045
SHROOM2 (UniProt Q13796),0.266,-1.03 (active),0.095,-0.361,0.069,-0.021,–,0.013,-0.027,0.303
SDHAF4 (UniProt Q5VUM1),0,0.104,0.026,0.031,0.118,0.033,–,-0.117,0.054,0.094
SH2D1B (UniProt O14796),-0.294,-0.059,-0.218,-0.098,0.057,–,-0.228,-0.406,-0.036,0.028
RPS19 (UniProt M0R2L9),–,-0.054,–,–,-0.246,–,–,0.732,0.522,-0.095
RPAIN isoform 8 (UniProt Q86UA6),–,0.205,0.085,–,-0.03,0.048,0.083,0.009,-0.035,-0.002
RNF2 (UniProt Q99496),-0.014,0.116,-0.013,-0.231,-0.057,-0.004,–,-0.053,-0.103,-0.006
"RAD50, A0A494C0Y7",–,-0.029,–,–,0.049,-0.077,-0.111,0.048,-0.033,0.143
RCOR3 isoform 3 (UniProt Q9P2K3),0.116,0.084,–,-0.008,0.022,-0.01,-0.011,0.018,-0.003,0.057
